Measurements: PubChem BioAssay AID1159580 (chemical genetic matrix, 2015)
Values joined by “and” are separate entries in the source; they are usually repeats but may differ in a detail not shown here. Identical values can stand only once. Screen size: about 5,500 compounds; about 2,000 (36%) were called active. Another 18% or so got no clear call; they are omitted. Rule as the data show it: active = normalized growth mostly below about 0.91 (no sharp cut-off); inconclusive = no clear call, values can overlap the other calls; inactive = mostly above about 0.92. Some of the results follow.

Experiment: chemical genetic growth profiling, strain panel (AID 1159580);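 also: tested at 20 µM; growth read once vehicle control cultures reached saturation at 30 °C; 1 = growth at the plate median or of vehicle wells; lower values mean less growth of the strain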
Conditions: S. cerevisiae deletion strains, growth OD

Measured: normalized growth

COc1cc2c(cc1OC)[C@@]13CCN4CC5=CCOC6CC(=O)N2C1[C@H]6[C@H]5C[C@H]43 (stereo partly drawn)
inactive: locus YAL013W, strain DEP1, stronger effect = lower value 1.02 | locus YAL021C, strain ccr4, stronger effect = lower value 0.983 | locus YAL026C, strain drs2, stronger effect = lower value 0.998 | locus YAL030W, strain snc1, stronger effect = lower value 1 | locus YBL061C, strain skt5, stronger effect = lower value 0.994 | locus YBR009C, strain hhf1, stronger effect = lower value 0.994 | locus YBR021W, strain FUR4, stronger effect = lower value 0.985 | locus YBR023C, strain chs3, stronger effect = lower value 0.989 | locus YBR171W, strain sec66, stronger effect = lower value 0.99 | locus YBR229C, strain ROT2, stronger effect = lower value 1.01 | locus YBR231C, strain swc5, stronger effect = lower value 0.979 | locus YBR279W, strain paf1, stronger effect = lower value 0.993 | locus YCL011C, strain gbp2, stronger effect = lower value 0.988 | locus YCL016C, strain dcc1, stronger effect = lower value 0.986 | locus YCL029C, strain bik1, stronger effect = lower value 1.01 | locus YCL061C, strain MRC1, stronger effect = lower value 0.988 | locus YCL069W, strain vba3, stronger effect = lower value 0.995 | locus YCR088W, strain abp1, stronger effect = lower value 0.994 | locus YDL005C, strain med2, stronger effect = lower value 0.988 | locus YDL035C, strain GPR1, stronger effect = lower value 1.03 | locus YDL040C, strain nat1, stronger effect = lower value 0.983 | locus YDL074C, strain BRE1, stronger effect = lower value 1.03 | locus YDL101C, strain DUN1, stronger effect = lower value 1.02 | locus YDL185W, strain tfp1, stronger effect = lower value 1 | locus YDL192W, strain arf1, stronger effect = lower value 1.01 | locus YDR001C, strain nth1, stronger effect = lower value 0.997 | locus YDR069C, strain doa4, stronger effect = lower value 1 | locus YDR101C, strain arx1, stronger effect = lower value 0.997 | locus YDR137W, strain rgp1, stronger effect = lower value 1 | locus YDR150W, strain NUM1, stronger effect = lower value 1.02 | locus YDR159W, strain sac3, stronger effect = lower value 0.977 | locus YDR162C, strain NBP2, stronger effect = lower value 1.02 | locus YDR195W, strain ref2 0.927 | locus YDR297W, strain sur2, stronger effect = lower value 0.996 | locus YDR318W, strain mcm21, stronger effect = lower value 1.02 | locus YDR334W, strain swr1, stronger effect = lower value 0.986 | locus YDR335W, strain msn5, stronger effect = lower value 0.996 | locus YDR388W, stronger effect = lower value 0.994 | locus YDR392W, strain spt3, stronger effect = lower value 0.999 | locus YDR502C, strain sam2, stronger effect = lower value 1.03 | locus YEL003W, strain gim4, stronger effect = lower value 0.997 | locus YEL037C, strain rad23, stronger effect = lower value 0.989 | locus YEL061C, strain CIN8 (second series), stronger effect = lower value 0.986 | locus YEL061C, strain CIN8, stronger effect = lower value 1.01 | locus YER015W, strain faa2, stronger effect = lower value 0.989 | locus YER016W, strain bim1, stronger effect = lower value 0.989 | locus YER110C, stronger effect = lower value 0.997 | locus YER111C, strain swi4, stronger effect = lower value 0.971 | locus YER155C, strain BEM2 (second series), stronger effect = lower value 0.993 | locus YER155C, strain BEM2, stronger effect = lower value 1.01 | locus YER167W, strain BCK2, stronger effect = lower value 1 | locus YFR010W, strain ubp6, stronger effect = lower value 0.999 | locus YGL078C, strain dbp3, stronger effect = lower value 1.01 | locus YGL086W, strain mad1, stronger effect = lower value 1 | locus YGL167C, strain pmr1, stronger effect = lower value 0.988 | locus YGL173C, strain kem1, stronger effect = lower value 0.982 | locus YGL227W, strain vid30, stronger effect = lower value 0.984 | locus YGL240W, strain doc1, stronger effect = lower value 0.979 | locus YGL248W, strain PDE1, stronger effect = lower value 1.01 | locus YGL253W, strain hxk2, stronger effect = lower value 0.988 | locus YGR078C, strain PAC10, stronger effect = lower value 1.02 | locus YGR135W, strain pre9, stronger effect = lower value 1.01 | locus YGR229C, strain SMI1, stronger effect = lower value 1.04 | locus YGR252W, strain gcn5, stronger effect = lower value 0.994 | locus YHR013C, strain ard1, stronger effect = lower value 0.964 | locus YHR027C, strain rpn1, stronger effect = lower value 0.987 | locus YHR030C, strain SLT2, stronger effect = lower value 1.02 and 1.01 | locus YHR079C, strain IRE1 (second series), stronger effect = lower value 0.996 | locus YHR079C, strain IRE1, stronger effect = lower value 1.09 | locus YHR094C, strain hxt1, stronger effect = lower value 0.977 | locus YHR129C, strain ARP1, stronger effect = lower value 1.02 | locus YHR142W, strain chs7, stronger effect = lower value 0.99 | locus YHR200W, strain rpn10, stronger effect = lower value 0.99 | locus YIL066C, strain RNR3, stronger effect = lower value 1.02 | locus YIL073C, strain SPO22, stronger effect = lower value 1.02 | locus YIL125W, strain kgd1, stronger effect = lower value 1 | locus YIR030C, strain dcg1, stronger effect = lower value 0.996 | locus YJL092W, strain hpr5, stronger effect = lower value 0.984 | locus YJL095W, strain BCK1 (second series), stronger effect = lower value 0.984 | locus YJL095W, strain BCK1, stronger effect = lower value 1.02 and 0.999 | locus YJL115W, strain asf1, stronger effect = lower value 0.993 | locus YJL129C, strain trk1, stronger effect = lower value 0.99 | locus YJL134W, strain LCB3, stronger effect = lower value 1.01 | locus YJL154C, strain vps35, stronger effect = lower value 0.986 | locus YJL164C, strain tpk1, stronger effect = lower value 1.01 | locus YJL166W, strain qcr8, stronger effect = lower value 0.996 | locus YJL168C, strain set2, stronger effect = lower value 1 | locus YJL187C, strain SWE1 (second series), stronger effect = lower value 1.02 | locus YJL187C, strain SWE1, stronger effect = lower value 0.996 | locus YJR043C, strain POL32, stronger effect = lower value 1.04 | locus YJR066W, strain TOR1, stronger effect = lower value 0.973 | locus YJR075W, strain HOC1, stronger effect = lower value 1.02 | locus YKL009W, strain mrt4, stronger effect = lower value 1.04 | locus YKL068W, stronger effect = lower value 0.995 | locus YKL085W, strain MDH1 (second series), stronger effect = lower value 1 | locus YKL085W, strain MDH1, stronger effect = lower value 1 | locus YKL160W, strain elf1, stronger effect = lower value 0.98 | locus YKR001C, strain vps1, stronger effect = lower value 1.01 | locus YKR026C, strain gcn3, stronger effect = lower value 0.991 | locus YKR091W, strain srl3, stronger effect = lower value 0.994 | locus YLL001W, strain dnm1, stronger effect = lower value 0.989 | locus YLL026W, stronger effect = lower value 0.99 | locus YLL041C, strain sdh2, stronger effect = lower value 0.995 | locus YLR027C, strain aat2, stronger effect = lower value 0.996 | locus YLR039C, strain RIC1, stronger effect = lower value 1.04 | locus YLR058C, strain SHM2, stronger effect = lower value 1.02 | locus YLR102C, strain apc9, stronger effect = lower value 0.997 | locus YLR113W, strain HOG1, stronger effect = lower value 0.991 | locus YLR221C, strain rsa3, stronger effect = lower value 0.997 | locus YLR258W, strain gsy2, stronger effect = lower value 0.99 | locus YLR262C, strain YPT6 (second series), stronger effect = lower value 0.988 | locus YLR262C, strain YPT6, stronger effect = lower value 1.05 | locus YLR268W, strain sec22, stronger effect = lower value 1 | locus YLR320W, strain mms22, stronger effect = lower value 0.982 | locus YLR330W, strain CHS5, stronger effect = lower value 1.01 | locus YLR342W, strain FKS1 (second series), stronger effect = lower value 1.02 | locus YLR342W, strain FKS1, stronger effect = lower value 0.989 | locus YLR357W, strain rsc2, stronger effect = lower value 0.983 | locus YLR370C, strain arc18, stronger effect = lower value 0.991 | locus YLR371W, strain rom2, stronger effect = lower value 0.993 | locus YLR384C, strain iki3, stronger effect = lower value 0.995 | locus YLR418C, strain cdc73, stronger effect = lower value 1.01 | locus YML016C, strain PPZ1, stronger effect = lower value 1.01 | locus YML032C, strain rad52, stronger effect = lower value 1.01 | locus YML120C, strain ndi1, stronger effect = lower value 0.981 | locus YML124C, strain tub3, stronger effect = lower value 1 | locus YMR058W, strain fet3, stronger effect = lower value 0.986 | locus YMR078C, strain ctf18, stronger effect = lower value 1 | locus YMR125W, strain sto1, stronger effect = lower value 0.992 | locus YMR129W, stronger effect = lower value 0.997 | locus YMR205C, strain PFK2, stronger effect = lower value 0.973 | locus YMR223W, strain ubp8, stronger effect = lower value 1 | locus YMR231W, strain pep5, stronger effect = lower value 0.995 | locus YMR307W, strain GAS1, stronger effect = lower value 1.05 | locus YNL067W, strain RPL9B, stronger effect = lower value 1.01 | locus YNL071W, strain lat1, stronger effect = lower value 0.997 | locus YNL128W, strain TEP1, stronger effect = lower value 1.03 | locus YNL153C, strain GIM3, stronger effect = lower value 1.02 | locus YNL183C, strain NPR1, stronger effect = lower value 0.968 | locus YNL209W, strain ssb2, stronger effect = lower value 1 | locus YNL233W, strain BNI4, stronger effect = lower value 1.01 | locus YNL248C, strain rpa49, stronger effect = lower value 0.992 | locus YNL250W, strain rad50, stronger effect = lower value 1 | locus YNL271C, strain bni1, stronger effect = lower value 1.01 | locus YNL298W, strain CLA4, stronger effect = lower value 1.01 | locus YNL307C, strain MCK1, stronger effect = lower value 0.996 | locus YNL322C, strain KRE1 (second series), stronger effect = lower value 0.982 | locus YNL322C, strain KRE1, stronger effect = lower value 1.01 | locus YNR049C, strain mso1, stronger effect = lower value 0.989 | locus YNR052C, strain pop2, stronger effect = lower value 0.995 | locus YOL012C, strain htz1 1.21 | locus YOL147C, strain pex11, stronger effect = lower value 0.993 | locus YOR001W, strain rrp6, stronger effect = lower value 0.994 | locus YOR061W, strain CKA2, stronger effect = lower value 1.01 | locus YOR069W, strain VPS5, stronger effect = lower value 1.02 | locus YOR070C, strain gyp1, stronger effect = lower value 0.998 | locus YOR080W, strain dia2, stronger effect = lower value 0.986 | locus YOR083W, strain WHI5, stronger effect = lower value 0.993 | locus YOR106W, strain vam3, stronger effect = lower value 0.997 | locus YOR136W, strain idh2, stronger effect = lower value 0.991 | locus YOR144C, strain elg1, stronger effect = lower value 0.997 | locus YOR184W, strain ser1, stronger effect = lower value 1.02 | locus YOR231W, strain MKK1, stronger effect = lower value 1 | locus YOR265W, strain rbl2, stronger effect = lower value 0.991 | locus YOR270C, strain vph1, stronger effect = lower value 1 | locus YOR290C, strain snf2, stronger effect = lower value 0.99 | locus YOR316C, strain cot1, stronger effect = lower value 0.995 | locus YPL051W, strain arl3, stronger effect = lower value 0.997 | locus YPL055C, strain LGE1, stronger effect = lower value 1.03 | locus YPL078C, strain atp4, stronger effect = lower value 0.988 | locus YPL106C, strain sse1, stronger effect = lower value 0.971 | locus YPL240C, strain hsp82, stronger effect = lower value 0.988 | locus YPL256C, strain CLN2, stronger effect = lower value 0.979 | locus YPR119W, strain clb2, stronger effect = lower value 1 | locus YPR141C, strain kar3, stronger effect = lower value 0.998 | locus YPR163C, strain tif3, stronger effect = lower value 1.01 | locus YPR167C, strain met16, stronger effect = lower value 1.01 | strain wtn01, stronger effect = lower value 1
